Among the data in PubChem BioAssay (Tox21) are Potency, activity, negative = inhibition and activity change, negative = inhibition values, retold here.

Unmarked numbers belong to inactive results. Inconclusive results are not listed. Active and inactive are the calls of the source. Calls follow the shape of the full dose curve.

For experiment [1], the target named is Acetylcholinesterase (Homo sapiens) (UniProt P22303). As to the kind of experiment: Acetylcholinesterase (AChE) small molecule antagonists: colormetric cell-based qHTS assay (AID 1347395). Also: nearly all actives have a fitted effect of over 30% in size. Also: potency is read from the fitted curve at half-maximal effect. The gist of the method: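 In this cell-based qHTS, attached SH-SY5Y cells were treated with test chemicals for 30 min, after which acetylthiocholine hydrolysis was followed by DTNB colour development over 90 min at 37 C.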
Sequence of Acetylcholinesterase (Homo sapiens) (P22303 whole entry, looked up): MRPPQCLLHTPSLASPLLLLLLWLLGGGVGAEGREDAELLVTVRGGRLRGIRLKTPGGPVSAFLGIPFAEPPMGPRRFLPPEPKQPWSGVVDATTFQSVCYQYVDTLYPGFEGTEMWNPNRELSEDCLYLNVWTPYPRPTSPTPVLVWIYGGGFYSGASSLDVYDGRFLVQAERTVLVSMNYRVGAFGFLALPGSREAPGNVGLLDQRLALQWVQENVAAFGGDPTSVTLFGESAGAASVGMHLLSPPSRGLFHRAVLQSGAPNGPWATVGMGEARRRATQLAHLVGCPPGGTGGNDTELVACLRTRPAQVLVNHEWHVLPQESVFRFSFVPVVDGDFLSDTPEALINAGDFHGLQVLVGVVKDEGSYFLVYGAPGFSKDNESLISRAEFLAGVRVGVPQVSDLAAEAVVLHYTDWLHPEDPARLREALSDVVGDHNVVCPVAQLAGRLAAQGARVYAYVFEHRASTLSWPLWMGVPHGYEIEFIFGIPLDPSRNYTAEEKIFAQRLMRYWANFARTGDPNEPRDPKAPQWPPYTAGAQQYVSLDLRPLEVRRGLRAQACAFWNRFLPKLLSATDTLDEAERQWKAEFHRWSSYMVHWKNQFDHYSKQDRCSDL
In general terms: qHTS replaces the single test concentration by a dilution series.

The target is the same in experiment [2]. The experiment can be described thus: Acetylcholinesterase (AChE) small molecule antagonists: enzyme-based qHTS assay (AID 1347397). Also: nearly all actives have a fitted effect of over 55% in size. Also: potency is read from the fitted curve at half-maximal effect. To be noted: Potency: AChE enzyme activity inhibition; outcome: AChE enzyme activity inhibition. The gist of the method: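 rhAChE 50 mU/mL (dispensed) + cpd or DMSO, 30 min RT; add DTNB/acetylthiocholine cocktail, 10 min RT; colorimetric thiocholine readout. qHTS, 1536-well format.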

For experiment [3] the target is unchanged. As to the kind of experiment: Acetylcholinesterase (AChE) small molecule antagonists: fluorescence cell-based qHTS assay (AID 1347398). Also: nearly all actives have a fitted effect of over 50% in size. Also: potency is read from the fitted curve at half-maximal effect. As to conditions: Potency: AChE activity; outcome: AChE activity. The gist of the method: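 Read-out is Thiolite Green fluorescence at Ex/Em = 490/520 nm, formed by reaction with thiocholine released when cellular AChE in SH-SY5Y cells hydrolyzes acetylthiocholine. Compounds were preincubated 30 min at 37 C before substrate.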

Experiment [4] shares this target. As to the kind of experiment: Acetylcholinesterase (AChE) small molecule antagonists: enzyme-based qHTS assay with human liver microsomes (AID 1347399). Also: nearly all actives have a fitted effect of over 60% in size. To be noted: Potency: qHTS inhibition; outcome: qHTS inhibition. Put shortly: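 Recombinant human AChE (50 mU/mL in the enzyme mix) and human liver microsomes (0.25 mg/mL final) were preincubated with compound and NADPH (0.25 mg/mL final) for 30 min at 37 C. Acetylthiocholine/DTNB was then added; thiocholine was read colorimetrically after 10 min at room temperature.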
% is scaled to controls: 0 for no effect and ±100 for the full control effect.

For the compound `O=S1OCCO1`, the Potency result in experiment [1], in experiment [2], in experiment [3] and in experiment [4] was “inactive” each time.

Regarding `CO/N=C(\C(=O)N[C@@H]1C(=O)N2C(C(=O)O)=C(CSc3nc(=O)c(O)nn3C)CS[C@H]12)c1csc(N)n1`, the Potency result in experiment [1], in experiment [2], in experiment [3] and in experiment [4] was “inactive” each time.

Turning to `CCCCC(CC)COCCO` (configuration not stated), the Potency entry in experiment [1], in experiment [2], in experiment [3] and in experiment [4] was “inactive” throughout.

Take `Cc1ccc(=O)n(-c2ccccc2)c1`: the Potency entry in experiment [1], in experiment [2], in experiment [3] and in experiment [4] was “inactive” each time.

In the case of `CC(C)Cc1ccc(C(C)C(=O)OCc2ccccn2)cc1` (configuration not stated), the Potency entry in experiment [1], in experiment [2], in experiment [3] and in experiment [4] was “inactive” throughout.

Consider `CC(=O)NO`, for which the Potency result in experiment [1], in experiment [2], in experiment [3] and in experiment [4] was “inactive” in each case.

As to `C[C@@]12CCC[C@H]1[C@@H]1CC[C@H]3C[C@@H](O)CC[C@]3(C)[C@H]1CC2`, the Potency entry in experiment [1], in experiment [2], in experiment [3] and in experiment [4] was “inactive” throughout.

Take `C[C@@H]1CC[C@H]2C(C)(C)[C@H]3C[C@@]12CC[C@@]3(C)O`: the Potency entry in experiment [1], in experiment [2], in experiment [3] and in experiment [4] was “inactive” in each case.

In the case of `COC(OC)(C(=O)c1ccccc1)c1ccccc1`, the Potency result in experiment [1], in experiment [2], in experiment [3] and in experiment [4] was “inactive” each time.

As to `OCCNCc1ccccc1`, the Potency result in experiment [1], in experiment [2], in experiment [3] and in experiment [4] was “inactive” in each case.

Turning to `Cc1cccc(C)c1NC(=O)CN(CC(=O)O)CC(=O)O`, the Potency entry in experiment [1], in experiment [2], in experiment [3] and in experiment [4] was “inactive” each time.

For the compound `CN1CCCC(n2nc(Cc3ccc(Cl)cc3)c3ccccc3c2=O)CC1` (configuration not stated), the Potency in experiment [1] was 17.4 µM (active); in experiment [2] it was 27.5 µM (active); in experiment [3], 13.8 µM (active). For the same compound, the Potency entry in experiment [4] was “inactive”.

`O=C(OC(=O)c1ccccc1)c1ccccc1`: the Potency result in experiment [1], in experiment [2], in experiment [3] and in experiment [4] was “inactive” in each case.

Regarding `CC(=O)N[C@@H](CC(C)C)C(=O)O`, the Potency entry in experiment [1], in experiment [2], in experiment [3] and in experiment [4] was “inactive” each time.

For `O=[N+]([O-])c1cccc(I)c1`, the Potency result in experiment [1], in experiment [2], in experiment [3] and in experiment [4] was “inactive” in each case.

With `COc1ccc2cccc(CCNC(C)=O)c2c1`, the Potency entry in experiment [1], in experiment [2], in experiment [3] and in experiment [4] was “inactive” throughout.

For the compound `c1ccc(-c2nc3ccccc3[nH]2)cc1`, the Potency entry in experiment [1], in experiment [2], in experiment [3] and in experiment [4] was “inactive” each time.

On to `O=CN1CCOCC1`, for which the Potency entry in experiment [1], in experiment [2], in experiment [3] and in experiment [4] was “inactive” throughout.

As to `[Ca+2]`, the Potency result in experiment [1], in experiment [2], in experiment [3] and in experiment [4] was “inactive” in each case.

`CC(C)Cn1cnc2c(N)nc3ccccc3c21`: the activity, negative = inhibition in experiment [1] is -1.3% [at 23.6 µM]. Besides, the results for the activity change, negative = inhibition in experiment [2], in experiment [3] and in experiment [4] were -0.415% [at 23.6 µM], -8.86% [at 23.8 µM] and 1.68% [at 23.6 µM], respectively.

Regarding `O=C1OC(=O)c2cc(Oc3ccc4c(c3)C(=O)OC4=O)ccc21`, the Potency result in experiment [1], in experiment [2], in experiment [3] and in experiment [4] was “inactive” in each case.

In the case of `COc1cc(Cl)c(OC)cc1N`, the Potency entry in experiment [1], in experiment [2], in experiment [3] and in experiment [4] was “inactive” throughout.

On to `CCCCCN(CCCCC)C(=O)C(CCC(=O)O)NC(=O)c1ccc(Cl)c(Cl)c1` (configuration not stated), for which the Potency result in experiment [1], in experiment [2], in experiment [3] and in experiment [4] was “inactive” each time.

Turning to `CCN(CC)C(=O)Nc1ccc(OCC(O)CNC(C)(C)C)c(C(C)=O)c1` (configuration not stated), the Potency entry in experiment [1], in experiment [2], in experiment [3] and in experiment [4] was “inactive” each time.

`COC(=O)c1cccc(Cl)c1`: the Potency result in experiment [1], in experiment [2], in experiment [3] and in experiment [4] was “inactive” each time.

Turning to `COc1cc(OC)nc(NC(=O)NS(=O)(=O)Nc2ccccc2C(=O)N(C)C)n1`, the Potency entry in experiment [1], in experiment [2], in experiment [3] and in experiment [4] was “inactive” in each case.

Take `Nc1ccc(F)cc1`: the Potency entry in experiment [1], in experiment [2], in experiment [3] and in experiment [4] was “inactive” throughout.

As to `CC(=O)OCCc1ccccc1`, the Potency entry in experiment [1], in experiment [2], in experiment [3] and in experiment [4] was “inactive” each time.

On to `COc1nc(C)nc(Cl)c1NC1=NCCN1`, for which the Potency result in experiment [1], in experiment [2], in experiment [3] and in experiment [4] was “inactive” in each case.

As to `CC(=O)OC1C2(C)CCC(C2)C1(C)C` (configuration not stated), the Potency result in experiment [1], in experiment [2], in experiment [3] and in experiment [4] was “inactive” throughout.

With `CCCCCCCCCCCCSC`, the Potency result in experiment [1], in experiment [2], in experiment [3] and in experiment [4] was “inactive” in each case.

As for `CCCO`, the Potency result in experiment [1], in experiment [2], in experiment [3] and in experiment [4] was “inactive” throughout.

On to `CC(=O)SC[C@@H](Cc1ccccc1)C(=O)NCC(=O)OCc1ccccc1`, for which the Potency entry in experiment [1], in experiment [2], in experiment [3] and in experiment [4] was “inactive” throughout.

As to `COCc1nnc(-c2ccc[n+]([O-])c2)n1-c1c(Cl)c(Cl)cc2[nH]c(=O)c(=O)[nH]c12`, the Potency entry in experiment [1], in experiment [2], in experiment [3] and in experiment [4] was “inactive” each time.

For `CCc1cccc(CC)c1NC(=O)CN(CC(=O)O)CC(=O)O`, the Potency entry in experiment [1], in experiment [2], in experiment [3] and in experiment [4] was “inactive” throughout.

Take `CCOC(=O)CC`: the Potency result in experiment [1], in experiment [2], in experiment [3] and in experiment [4] was “inactive” throughout.

Consider `Nc1ccc(C(=O)OCCCOC(=O)c2ccc(N)cc2)cc1`, for which the Potency entry in experiment [1], in experiment [2], in experiment [3] and in experiment [4] was “inactive” each time.

Regarding `Cc1c(N=C=O)cccc1N=C=O`, the Potency entry in experiment [1], in experiment [2], in experiment [3] and in experiment [4] was “inactive” throughout.

On to `C=C(C)C(=O)OC1CC(C)CC(C)(C)C1` (configuration not stated), for which the Potency result in experiment [1], in experiment [2], in experiment [3] and in experiment [4] was “inactive” throughout.

On to `O=C(CCCl)NCCc1ccccc1`, for which the Potency result in experiment [1], in experiment [2], in experiment [3] and in experiment [4] was “inactive” throughout.

For `ClC(Cl)(Br)Br`, the Potency entry in experiment [1], in experiment [2], in experiment [3] and in experiment [4] was “inactive” throughout.

For the compound `C=C(C)[C@@H]1CCC2=CCC[C@@H](C)[C@]2(C)C1`, the Potency result in experiment [1], in experiment [2], in experiment [3] and in experiment [4] was “inactive” in each case.

Regarding `CCCCN1C(=O)[C@@H]([C@H](O)C2CCCCC2)NC(=O)C12CCN(Cc1ccc(Oc3ccc(C(=O)O)cc3)cc1)CC2`, the Potency entry in experiment [1], in experiment [2], in experiment [3] and in experiment [4] was “inactive” throughout.
